Assay outcomes: PubChem, National Center for Advancing Translational Sciences (NCATS)
Shown are actives, neighbours in structure and some others; about 3.3% of the full set was active somewhere.
Tb PYK inh = inhibitors of Trypanosoma brucei pyruvate kinase; Potency, µM (series often up to 76.8 µM), without a hit: at the highest dose activity, negative = inhibition, actives largely listed as inhibitors; 0.12% of 410,000 active; Q57TT1; TbPYK enzyme, Kinase-Glo Plus ATP luminescence, 45 min; note: % is set by controls: 0 for no effect and ±100 for the full control effect; nearly all actives have a fitted effect of over 50% in size
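Activity of T. brucei pyruvate kinase was followed by Kinase-Glo Plus luminescence after the enzyme reacted 45 min at room temperature with 130 uM ADP (final) and substrate. Test compounds were added before ADP at multiple concentrations.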
Sm TGR inh = inhibitors of Schistosoma mansoni thioredoxin glutathione reductase; Q962Y6; purified TGR, DTNB reduction, TNB absorbance 405 nm; Potency, µM (titrated, usually from 114 µM), without a hit: top-dose activity change, negative = inhibition, usual class: inhibitors; 3% of 360,000 active; AID 485364; note: % is set by controls: 0 for no effect and ±100 for the full control effect; nearly all actives have a fitted effect of over 60% in size
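Kinetic colorimetric format: TGR-catalysed, NADPH-driven DTNB reduction monitored via TNB absorbance. Enzyme dispensed at 20 nM; compound exposure 15 min at room temperature before reaction start.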
SARS PLP yeast = SARS-CoV PLP inhibition in yeast | S. cerevisiae expressing SARS-CoV PLpro, growth rescue | Potency, µM (doses to about 32.9 µM), without a hit: at the highest dose activity, positive = growth rescue, actives largely listed as activators | 0.19% of 330,000 active; calls by dose curve; note: 0% is about no effect; nearly all actives have a fitted effect of over 55% in size
NS1 inh = inhibitors of influenza NS1 protein function; Potency, µM (series often up to 46.1 µM), without a hit: at the highest dose activity, positive = more growth; 0.4% of 270,000 active; AID 2326; calls by dose curve; note: actives are rising curves; nearly all actives have a fitted effect of over 50% in size
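S. cerevisiae expressing influenza A NS1, grown in glucose, washed, then diluted 1:100 into pH 6.0 -URA galactose medium with 23 nl compound. Growth recovery read as OD600; NS1-free strain serves as control.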
RE007 growth inh = less growth of the S. pombe RE007 Vpr strain; AID 651644; 0.21% of 360,000 active; S. pombe RE007 Vpr strain, BacTiter-Glo ATP luminescence, 24 h; Potency, µM (top dose mostly 92.2 µM), without a hit: top-dose activity change, negative = less growth, actives largely listed as inhibitors; active = well fitted falling curve with a large enough effect; inconclusive = small, poorly fitted or top-dose-only effect; inactive = no such curve, though single readings can be large or run the other way; note: % is set by controls: 0 for no effect and ±100 for the full control effect; nearly all actives have a fitted effect of over 50% in size
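Fission yeast strain RE007, carrying one chromosomally integrated HIV-1 vpr copy, was seeded at OD 0.01 in PMG+AL medium with 23 nL pinned compound. After 24 h at 30 °C and 99% humidity, viability was read by BacTiter-Glo luminescence.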
LmPK inh = LmPK (Leishmania mexicana) enzyme inhibition; Q27686; AID 1721; purified LmPK, Kinase-Glo ATP luminescence, 1 h; 0.37% of 290,000 active; Potency, µM (doses to about 57.5 µM), without a hit: at the top dose activity change, negative = inhibition, most hits filed as inhibitors; note: % is set by controls: 0 for no effect and ±100 for the full control effect
Target sequence (Q27686 whole entry, looked up): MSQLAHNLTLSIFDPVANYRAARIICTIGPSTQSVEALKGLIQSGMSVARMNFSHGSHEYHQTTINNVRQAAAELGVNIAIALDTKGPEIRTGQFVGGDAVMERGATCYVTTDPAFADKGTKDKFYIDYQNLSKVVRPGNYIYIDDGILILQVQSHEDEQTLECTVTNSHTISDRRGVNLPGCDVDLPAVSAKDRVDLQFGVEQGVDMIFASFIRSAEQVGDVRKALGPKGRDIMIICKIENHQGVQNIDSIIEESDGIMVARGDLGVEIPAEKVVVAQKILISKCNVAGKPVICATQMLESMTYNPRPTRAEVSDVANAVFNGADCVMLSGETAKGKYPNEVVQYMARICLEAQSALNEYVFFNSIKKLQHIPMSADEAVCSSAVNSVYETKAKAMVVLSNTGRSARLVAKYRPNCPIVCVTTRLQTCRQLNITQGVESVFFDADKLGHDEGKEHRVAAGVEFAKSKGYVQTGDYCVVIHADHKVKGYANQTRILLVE
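Purified LmPK (0.1 nM) with 0.5 mM PEP and 0.1 mM ADP in imidazole buffer pH 7.2 with MgCl2/KCl, 1 h at room temperature. ATP formed was read by luciferase luminescence and normalized to no-enzyme and uninhibited controls.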
* marks the source's active call; other numbers are inactive results. Unless noted, calls come from the whole dose curve; as a rule, active = well fitted curve in the direction sought with a large enough effect; inconclusive = small, poorly fitted or top-dose-only effect, or another doubt; inactive = no such curve, though single readings can be large; an effect the other way counts as inactive or inconclusive. Potency is the fitted concentration of half-maximal effect.

CCOc1ccc(C(=O)NCC(=O)NCC(c2ccco2)N2CCCCC2)cc1 (stereo not drawn) was read as Tb PYK inh 1.4%, Sm TGR inh 89.1µM*, SARS PLP yeast 0.2% and RE007 growth inh -13.5%.
`Cc1c(-c2ccccc2)nc(N)c(C#N)c1-c1ccco1` gave Tb PYK inh 4.1%, Sm TGR inh 35.5µM*, SARS PLP yeast -3.6%, NS1 inh 3.6%, RE007 growth inh 1.9% and LmPK inh 7.5%.
`Cc1ccc(CNC(=O)c2ccc([N+](=O)[O-])o2)cc1` gave Tb PYK inh -1.0%, Sm TGR inh 35.5µM*, SARS PLP yeast -35.9%, NS1 inh -148.1%, RE007 growth inh inconclusive and LmPK inh 1.7%.
`Cc1cc(C)c2c(CN3CCCCC3)cc(=O)oc2c1` gave Tb PYK inh 0.8%, Sm TGR inh 34.3%, SARS PLP yeast 1.3%, NS1 inh 4.0%, RE007 growth inh -11.7% and LmPK inh -9.1%.
For O=C(O)c1ccc(/C=N/n2cc(-c3ccccc3)[nH]c2=S)cc1 the results were Tb PYK inh inconclusive, Sm TGR inh 4.1%, SARS PLP yeast 1.6%, NS1 inh 7.3%, RE007 growth inh -5.3% and LmPK inh 14.1µM*.
Oc1ccc(CNc2ccc(C(F)(F)F)cc2Cl)c2cccnc12 was read as Sm TGR inh 1µM* and SARS PLP yeast -1.5%.
O=C(NCC1CCCO1)c1ccc2c3n(nc2c1)-c1ccccc1CO3 (stereo not drawn) was read as Tb PYK inh 2.4%, Sm TGR inh -5.6%, SARS PLP yeast -4.4%, NS1 inh -5.6%, RE007 growth inh -2.0% and LmPK inh -29.1%.
CC(=O)N1CN(CCCn2ccnc2)Cc2c1sc1c2CCCC1 was read as Tb PYK inh 2.1%, Sm TGR inh 0.0%, SARS PLP yeast 2.2%, NS1 inh 0.4%, RE007 growth inh -3.9% and LmPK inh -0.9%.
COc1ccc(N2CCN(CC(=O)c3ccccc3)CC2)cc1 was read as Tb PYK inh -15.1%, Sm TGR inh 12.6µM*, SARS PLP yeast -2.4%, NS1 inh -1.2%, RE007 growth inh -11.5% and LmPK inh -6.4%.
`COc1ccc(C(=O)Nc2ccc(NC(=O)c3ccccn3)cn2)cc1` gave Tb PYK inh 9.8%, Sm TGR inh -0.1%, SARS PLP yeast -6.9%, NS1 inh 4.9%, RE007 growth inh -17.8% and LmPK inh 3.1%.
CN1CCc2c(sc(NC(=O)c3ccc(S(=O)(=O)N4CCCC4)cc3)c2C(N)=O)C1 was read as Tb PYK inh -3.3%, Sm TGR inh 100µM*, SARS PLP yeast 0.6%, NS1 inh 19.5%, RE007 growth inh -1.1% and LmPK inh -10.6%.
`COc1cc2c(cc1OC)[C@@]13CCN4CC5=CCO[C@H](CC(=O)O)[C@@H]([C@H]1N2)[C@H]5C[C@H]43` gave NS1 inh 7.9%.
`COc1ccc(NC(=O)c2ccccn2)cc1` gave Tb PYK inh -28.9%, Sm TGR inh -26.3%, SARS PLP yeast -16.6%, NS1 inh -13.7%, RE007 growth inh inconclusive and LmPK inh 11.2µM*.
Screening Cc1ccnc(SC2CC(=O)N(c3ccc([N+](=O)[O-])cc3)C2=O)n1 (stereo not drawn) returned Tb PYK inh 0.1%, Sm TGR inh 22.4µM*, SARS PLP yeast -14.9%, NS1 inh -4.1%, RE007 growth inh -16.1% and LmPK inh -2.0%.
COc1cc(-c2nnn(CC(=O)Nc3ccc(OC(F)(F)F)cc3)n2)cc(OC)c1OC was read as Tb PYK inh 1.4% and Sm TGR inh 6.2%.
`C#CCOCCOCCOCCNc1nc(N2CCN(C(=O)[C@H](CCCCN)n3cc(CC(C)O)nn3)CC2)nc(N2CCN(C(=O)[C@H](Cc3ccc(O)cc3)n3cc(CCO)nn3)CC2)n1` (stereo partly drawn) gave Tb PYK inh -1.0% and RE007 growth inh 8.9%.
Screening O=C(COC(=O)c1ccc([N+](=O)[O-])o1)Nc1nc2ccccc2s1 returned Tb PYK inh -2.7%, Sm TGR inh 28.2µM*, SARS PLP yeast -4.5%, NS1 inh -28.9%, RE007 growth inh -18.1% and LmPK inh -1.1%.
